Here are results for 7 compounds from PubChem BioAssay (Tox21).

“And” between values parts separate entries of the source, which are not always exact repeats. Equal entries are not always repeated. Results filed as inconclusive are left out. Some structures have more than one record in an assay (separate samples or runs), and their calls can disagree. The source made the active and inactive calls. Unless noted, the call rests on the fitted dose curve.

The target of assay [1] is Gonadotropin-releasing hormone receptor (Homo sapiens) (UniProt P30968). Description: Human gonadotropin-releasing hormone receptor (GnRHR) small molecule agonists, calcium flux assay in GnRHR-HEK293 cells (AID 1920063). Further: nearly all actives have a fitted effect of over 35% in size. A digest of the protocol: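 Stable human GnRHR HEK293 line. 18 h plating, then calcium dye for 1 h at 37 C. Agonist-mode compound addition from DMSO stocks; fluorescence monitored 3 min.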
Chain of Gonadotropin-releasing hormone receptor (Homo sapiens) (P30968 whole entry, looked up): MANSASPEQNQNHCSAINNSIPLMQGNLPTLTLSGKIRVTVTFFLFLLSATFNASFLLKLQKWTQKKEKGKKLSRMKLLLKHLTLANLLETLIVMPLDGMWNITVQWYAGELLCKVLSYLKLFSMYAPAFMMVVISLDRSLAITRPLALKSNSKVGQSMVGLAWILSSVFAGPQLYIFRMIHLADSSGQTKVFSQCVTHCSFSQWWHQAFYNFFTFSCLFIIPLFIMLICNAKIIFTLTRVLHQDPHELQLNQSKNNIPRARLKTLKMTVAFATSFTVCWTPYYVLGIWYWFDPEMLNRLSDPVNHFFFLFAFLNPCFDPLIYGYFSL

Assay [2] concerns the target KiSS-1 receptor (Homo sapiens) (UniProt Q969F8). The assay can be described thus: Human kisspeptin (KISS1R) small molecule agonists, calcium flux assay in KISS1R-HEK293 cells (AID 1920064; active means well fitted activation curve with a large enough effect in the repeat runs). A digest of the protocol: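 After overnight (18 h) culture at 37 C/5% CO2, human KISS1R-HEK293 cells received calcium dye for 1 h, then test compound; emission at 540 nm (excitation 480 nm) was tracked for 3 min.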

A short description of assay [3]: G protein-coupled receptor (GPCR) small molecule agonists, calcium flux assay: HEK293 wild type cell line counter screen (AID 1920065). The procedure, abridged: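 Following 18 h incubation at 37 C/5% CO2, plates got calcium dye for 1 h; compounds, ATP or DMSO were then pinned in and fluorescence followed kinetically (480/540 nm).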
(In general: Calcium flux is commonly read through the fluorescence of an indicator in the cells.)

Assay [4] can be described thus: p53 small molecule agonists, cell-based qHTS assay with human liver microsomes (AID 1963577).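 Further: p53 response element beta-lactamase reporter cells with liver microsomes plus NADPH.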 A digest of the protocol:
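p53RE-bla cells; 5 h settle, 37 C/5% CO2; cpd + HLM 0.5 mg/mL + NADPH 0.5 mg/mL (final); 16 h 37 C; LiveBLAzer 2 h RT dark; fluorescence readout.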
For orientation: In qHTS, concentration-response curves come from the screen itself.

The nature of assay [5]: p53 small molecule agonists, cell-based qHTS assay with rat liver microsomes (AID 1963578). The procedure, abridged:
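Rat liver microsome activation: microsomes 0.5 mg/mL, NADPH 0.5 mg/mL final; p53RE-bla cells, 16 h 37 C; LiveBLAzer readout, 2 h RT dark.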

A short description of assay [6]: p53 small molecule agonists, cell-based qHTS assay with human liver microsomes: qHTS cell viability counter screen (AID 1963579). Further: nearly all actives have a fitted effect of over 45% in size. A digest of the protocol: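 Luminescent CellTiter-Glo read-out, 30 min at room temperature, gauged cytotoxicity in p53RE-bla cells exposed 16 h at 37 C to DMSO-dissolved compounds with metabolic activation by human liver microsomes and NADPH, each 0.5 mg/mL final.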

Assay [7] in a line: p53 small molecule agonists, cell-based qHTS assay with rat liver microsomes: qHTS cell viability counter screen (AID 1963580). Further: nearly all actives have a fitted effect of over 45% in size. A digest of the protocol: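 Rat liver microsome (0.5 mg/mL final) and NADPH (0.5 mg/mL final) co-incubation with compounds for 16 h at 37 C on HCT-116 p53RE-bla cells; cytotoxicity taken from intracellular ATP luminescence.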
Assay [8] can be described thus: p53 small molecule agonists, cell-based qHTS assay: qHTS cell viability counter screen (AID 1963581). Further: nearly all actives have a fitted effect of over 45% in size. The procedure, abridged: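 qHTS counter screen: 16 h compound exposure at 37 C of p53RE-bla HCT-116 cells (4,000 per well, seeded 5 h prior), cell viability by ATP luminescence.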
Assay [9] in a line: p53 small molecule agonists, cell-based qHTS assay (AID 1963582; active means well fitted activation curve with a large enough effect in the signal ratio in the repeat runs, not every such curve was filed as active; the % refers to the signal ratio). The procedure, abridged:
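Measured: fluorescence from cleaved LiveBLAzer substrate. System: p53RE-bla cells, 16 h compound treatment at 37 C, 2 h substrate step at room temperature.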

Assay [10] concerns the target 5-hydroxytryptamine receptor 2A (Homo sapiens) (UniProt P28223). Description: 5-hydroxytryptamine receptor 2A (HTR2A) small molecule antagonists, cell-based qHTS assay (AID 1963586). Further: nearly all actives have a fitted effect of over 45% in size. Further: potency means the concentration at half of the fitted maximal effect. A digest of the protocol: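 CHO cells stably expressing human HTR2A were plated for 18 h at 37 C, then loaded with calcium dye for 1 h. Compounds were preincubated 5 min at room temperature before DOI (4 nM solution) was added. Kinetic fluorescence was read for 3 min.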

The target is the same in assay [11]. The assay can be described thus: 5-hydroxytryptamine receptor 2A (HTR2A) small molecule agonists, cell-based qHTS assay (AID 1963587). Further: nearly all actives have a fitted effect of over 30% in size. A digest of the protocol: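 Kinetic calcium-flux fluorescence (2 min, 1 sec intervals) after compound addition in agonist mode. HTR2A-CHO cells were cultured 18 h, then dye-loaded 1 h at 37 C.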
Assay [12] has as its target Muscarinic acetylcholine receptor M1 (Homo sapiens) (UniProt P11229). The assay can be described thus: Cholinergic receptor muscarinic 1 (CHRM1) small molecule antagonists, cell-based qHTS assay (AID 1963588). Further: nearly all actives have a fitted effect of over 40% in size. Further: potency means the concentration at half of the fitted maximal effect. A digest of the protocol:
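Compounds were tested at 15 concentrations in three independent runs. Dye-loaded CHRM1-CHO cells were exposed 5 min at room temperature before stimulation by acetylcholine added at 50nM. Intracellular calcium was read kinetically on FDSS for 3 min.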

Assay [13] is described as follows: cAMP Responsive Elements (CRE) small molecule agonists, cell-based qHTS assay (AID 1963590). A digest of the protocol:
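Test agents in DMSO were incubated 3 h at 37 C/5% CO2 with CRE-bla HEK 293T cells seeded 18 h earlier; LiveBLAzer B/G FRET substrate was added and read after 2 h at room temperature.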

The nature of assay [14]: cAMP Responsive Elements (CRE) small molecule antagonists, cell-based qHTS assay (AID 1963591; active means well fitted inhibition curve with a large enough effect in the signal ratio in the repeat runs, not every such curve was filed as active; the % refers to the signal ratio). A digest of the protocol:
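Reporter line CRE-bla HEK 293T in dialyzed-FBS DMEM; cells preincubated 18 h, treated 3 h with compound plus NKH477 (0.25 uM final); LiveBLAzer FRET, 2 h RT.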

In assay [15] the target is Muscarinic acetylcholine receptor M1 (Homo sapiens) (UniProt P11229). Description: Cholinergic receptor muscarinic 1 (CHRM1) small molecule agonists, cell-based qHTS assay (AID 1963589). Further: nearly all actives have a fitted effect of over 35% in size. A digest of the protocol: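 Kinetic fluorescence (1 s intervals) of calcium-sensitive dye in human M1 CHO cells after compound addition; cells pre-incubated 18 h at 37 C/5% CO2 and dye-loaded 1 h.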
Chain of Muscarinic acetylcholine receptor M1 (Homo sapiens) (P11229 whole entry, looked up): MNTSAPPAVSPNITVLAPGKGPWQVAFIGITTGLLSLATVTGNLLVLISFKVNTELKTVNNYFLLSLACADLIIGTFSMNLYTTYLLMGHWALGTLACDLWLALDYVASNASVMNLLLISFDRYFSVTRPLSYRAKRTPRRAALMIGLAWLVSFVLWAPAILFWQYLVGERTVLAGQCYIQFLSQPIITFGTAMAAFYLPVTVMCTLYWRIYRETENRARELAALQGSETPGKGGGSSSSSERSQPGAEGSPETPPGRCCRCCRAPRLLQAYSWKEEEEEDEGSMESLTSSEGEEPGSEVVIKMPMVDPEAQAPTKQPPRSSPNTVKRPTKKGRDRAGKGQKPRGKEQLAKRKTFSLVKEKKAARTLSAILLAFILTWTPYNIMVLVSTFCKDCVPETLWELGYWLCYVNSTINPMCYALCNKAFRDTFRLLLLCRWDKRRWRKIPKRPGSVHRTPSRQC

Assay [16] has as its target Beta-2 adrenergic receptor (Homo sapiens) (UniProt P07550). Description: Adrenergic beta2 receptor (ADRB2) small molecule agonists, cell-based qHTS assay (AID 1963593).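 Further: CHO cells stably overexpressing human ADRB2.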 A digest of the protocol:
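CHO cells stably over-expressing ADRB2 were plated overnight at 37C, then dosed with compounds plus a stimulation mix containing 100uM IBMX and 25uM Ro-20-1724 for 0.5hr at room temperature. cAMP was measured by HTRF competition, 1hr.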

The target of assay [17] is D(2) dopamine receptor (Homo sapiens) (UniProt P14416). Description: Dopamine D2 receptor (DRD2) small molecule agonists, cell-based qHTS assay (AID 1963594). Further: nearly all actives have a fitted effect of over 35% in size. A digest of the protocol:
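cAMP accumulation in DRD2-HEK293 cells measured by HTRF after 1 h detection; compounds added 10 min before NKH477 (200nM […]) forskolin-analogue stimulation, 30 min at room temperature, with Ro20-1724 present at 0.1 mM final.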

For assay [18] the target is unchanged. The assay can be described thus: Dopamine D2 receptor (DRD2) small molecule antagonists, cell-based qHTS assay (AID 1963595; active means well fitted inhibition curve with a large enough effect in the signal ratio in the repeat runs, with a control signal flat; the % refers to the signal ratio). The procedure, abridged:
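HEK293 cells stably expressing DRD2, preincubated with 0.1 mM Ro20-1724 and compounds 10 min, were stimulated with 200 nM NKH477 plus 12 nM quinpirole for 30 min at room temperature; cAMP measured by HTRF (665/620 nm).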

Assay [19] concerns the target Beta-2 adrenergic receptor (Homo sapiens) (UniProt P07550). Description: Adrenergic beta2 receptor (ADRB2) small molecule antagonists, cell-based qHTS assay (AID 1963592). Further: series mostly up to about 92 µM; nearly all actives have a fitted effect of over 50% in size. The procedure, abridged:
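Assay format: CHO-ADRB2 cells, 18-20hr seeding at 37C/5% CO2, then compound plus 1nM isoproterenol agonist mix for 0.5hr RT. Homogeneous time-resolved fluorescence cAMP detection after 1hr, expressed as 665/615 nm ratio.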
On the % scale 0 is the no-effect control and ±100 the full control effect.

Chain of 5-hydroxytryptamine receptor 2A (Homo sapiens) (P28223 whole entry, looked up): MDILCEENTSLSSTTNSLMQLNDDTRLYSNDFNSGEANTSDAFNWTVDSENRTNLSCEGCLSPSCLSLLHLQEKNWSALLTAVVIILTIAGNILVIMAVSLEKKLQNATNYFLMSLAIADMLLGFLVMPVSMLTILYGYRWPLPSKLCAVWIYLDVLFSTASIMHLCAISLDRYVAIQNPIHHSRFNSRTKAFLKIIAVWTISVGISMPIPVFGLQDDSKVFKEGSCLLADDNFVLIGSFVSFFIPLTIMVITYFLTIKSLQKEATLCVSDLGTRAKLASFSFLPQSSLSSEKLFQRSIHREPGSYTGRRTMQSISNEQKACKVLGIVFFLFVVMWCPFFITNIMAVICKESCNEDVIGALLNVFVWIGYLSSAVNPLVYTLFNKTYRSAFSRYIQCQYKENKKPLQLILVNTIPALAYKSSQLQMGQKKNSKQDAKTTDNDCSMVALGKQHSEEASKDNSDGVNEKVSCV
Chain of Beta-2 adrenergic receptor (Homo sapiens) (P07550 whole entry, looked up): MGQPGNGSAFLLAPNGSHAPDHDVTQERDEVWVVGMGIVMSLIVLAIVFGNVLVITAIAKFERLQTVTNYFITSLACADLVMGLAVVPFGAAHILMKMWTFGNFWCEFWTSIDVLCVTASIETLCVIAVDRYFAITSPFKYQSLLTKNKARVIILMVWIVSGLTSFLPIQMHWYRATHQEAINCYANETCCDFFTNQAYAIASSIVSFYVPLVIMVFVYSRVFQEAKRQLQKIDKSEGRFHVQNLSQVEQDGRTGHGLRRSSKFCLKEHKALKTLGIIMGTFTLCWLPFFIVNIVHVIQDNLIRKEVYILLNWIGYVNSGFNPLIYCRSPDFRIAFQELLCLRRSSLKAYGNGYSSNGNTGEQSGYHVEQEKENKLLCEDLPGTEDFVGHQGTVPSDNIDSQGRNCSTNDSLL
Chain of KiSS-1 receptor (Homo sapiens) (Q969F8 whole entry, looked up): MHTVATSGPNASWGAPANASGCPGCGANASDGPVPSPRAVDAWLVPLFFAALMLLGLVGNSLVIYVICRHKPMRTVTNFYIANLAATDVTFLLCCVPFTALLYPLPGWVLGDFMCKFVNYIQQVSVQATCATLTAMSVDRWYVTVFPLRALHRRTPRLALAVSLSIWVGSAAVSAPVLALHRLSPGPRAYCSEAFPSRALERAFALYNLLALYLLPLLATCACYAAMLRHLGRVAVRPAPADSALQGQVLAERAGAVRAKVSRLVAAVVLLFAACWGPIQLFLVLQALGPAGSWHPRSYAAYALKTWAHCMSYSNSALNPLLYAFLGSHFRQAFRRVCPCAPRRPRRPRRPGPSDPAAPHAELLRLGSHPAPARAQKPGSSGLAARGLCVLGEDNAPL
Chain of D(2) dopamine receptor (Homo sapiens) (P14416 whole entry, looked up): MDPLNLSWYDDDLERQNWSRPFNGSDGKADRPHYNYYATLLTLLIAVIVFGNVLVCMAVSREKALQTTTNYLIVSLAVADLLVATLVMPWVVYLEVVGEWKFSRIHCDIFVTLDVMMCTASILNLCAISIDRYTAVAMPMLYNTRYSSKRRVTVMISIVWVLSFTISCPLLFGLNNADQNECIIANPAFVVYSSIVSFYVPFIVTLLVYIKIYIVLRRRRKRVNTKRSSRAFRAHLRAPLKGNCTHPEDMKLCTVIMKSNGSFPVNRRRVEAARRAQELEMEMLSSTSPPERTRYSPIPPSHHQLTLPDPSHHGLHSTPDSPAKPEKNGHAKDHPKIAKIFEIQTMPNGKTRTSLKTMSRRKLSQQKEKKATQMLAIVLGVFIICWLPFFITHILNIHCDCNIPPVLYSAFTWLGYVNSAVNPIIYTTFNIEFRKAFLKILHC

With `Nc1cccnc1N`, the Potency result in [1], in [2], in assay [3], in [4], in assay [5] and in assay [6] was “inactive” each time. For the same compound, the Potency result in [7], in assay [8], in assay [9], in [10], in assay [11] and in assay [12] was “inactive” each time. The Potency entry in assay [13] and in assay [14] was “inactive” throughout.
With `C/C(=C(/OCCOc1ccc(Cl)cc1)c1ccc(Cl)cc1Cl)n1ccnc1`, the Potency result in assay [1], in assay [2], in assay [3], in assay [4], in [5] and in assay [6] was “inactive” each time. Further, the Potency entry in assay [7], in assay [8], in [9], in [11], in assay [15] and in assay [13] was “inactive” throughout. In addition, the Potency entry in [14], in [16], in [17] and in assay [18] was “inactive” throughout.
In the case of `Brc1c(NC2=NCCN2)ccc2nccnc12`, the Potency result in assay [1], in [2], in assay [3], in assay [4], in assay [5] and in assay [6] was “inactive” each time. Further, the Potency result in [8], in assay [9], in [13], in assay [14], in [16] and in assay [17] was “inactive” in each case. For the same compound, in [18], the Potency result was “inactive”.
Turning to `O=C(O)O`, the activity change in assay [1] is 1.69% [at 5.22 µM, stronger effect = higher value] (inactive). Also, the activation in [2] is 0.0823% [at 6.97 µM] (inactive); in [3] it was -0.66% [at 5.23 µM] (inactive); in assay [4] it was -14.9% [at 5.99 µM] (inactive); in assay [5] it was -6.42% [at 5.99 µM] (inactive); in assay [9], -4.58% [at 5.99 µM] (inactive); in [11] it was -3.03% [at 7.02 µM] (inactive). For the same compound, the activation is -0.0976% [at 6.97 µM] (inactive) in [15], 2.15% [at 8.39 µM] (inactive) in [13] and -1.72% [at 8.39 µM] (inactive) in [17]. In addition, in [8], the activity change, negative = cytotoxicity was 11.6% [at 5.99 µM] (inactive). Further, the activity, negative = inhibition in assay [10] is 11.9% [at 5.62 µM] (inactive); in assay [12] it was -13.8% [at 5.58 µM] (inactive). The activity change, negative = inhibition in assay [14] is -6.17% [at 8.39 µM] (inactive); in assay [19] it was -4.62% [at 8.39 µM] (inactive); in assay [18] it was 0.0808% [at 8.38 µM] (inactive).
As for `c1ccc(-c2ccccc2-c2ccccc2)cc1`, the Potency entry in [1], in [2], in assay [3], in [4], in assay [5] and in assay [9] was “inactive” throughout. The Potency result in assay [10], in [11], in [12], in [15], in assay [14] and in [19] was “inactive” each time. For the same compound, the Potency entry in assay [16], in assay [17] and in assay [18] was “inactive” each time.
For `O=C(c1ccccc1)c1ccc(O)cc1O`, the Potency entry in assay [1], in [2], in assay [3], in assay [4], in assay [5] and in assay [6] was “inactive” each time. In addition, the Potency entry in assay [7], in assay [8], in [15], in [14], in assay [19] and in assay [16] was “inactive” in each case. The Potency result in assay [17] and in [18] was “inactive” each time. The Potency in assay [10] is 38.2 µM (active) and 33.4 µM (active); in assay [12], 19.2 µM (active) and inactive.
As to `CCC(=O)/C=C/c1ccc(OC)cc1`, the Potency result in assay [1], in assay [2], in [3], in assay [4], in assay [5] and in assay [6] was “inactive” throughout. Further, the Potency entry in assay [7], in assay [8], in assay [9], in assay [10], in assay [11] and in [12] was “inactive” each time. Also, the Potency result in assay [15], in assay [16], in assay [17] and in [18] was “inactive” throughout.
